# Only some compounds are listed: those with a hit (about 3.8% of all), similar ones and a draw of the others.
# MT1-MMP txn act: MT1-MMP promoter reporter activation – cell-based, luciferase luminescence, primary screen. HT1080 MT1-MMP promoter luciferase reporter, overnight; hits give high values. activation factor at 10 µM. hit rate 0.16% among 86,000;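 active = activation factor of at least 2 for MT1-MMP transcription at 10 µM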
# ERa SRC1 pot: enhancers of ERα–SRC-1 coactivator binding, primary screen, biochemical, TR-FRET, ERα LBD, low estradiol | AID 639, 2007 | TR-FRET ERalpha-LBD/SRC-Cy5 coactivator binding, 2 h; 100 = basal binding, no effect | coactivator binding (% of control), % at 25.6 µM | Estrogen receptor (Homo sapiens), P03372 | hit rate 1.3% among 86,000; in the data active = activity above about 200%;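 also: binding measured in presence of low estradiol as agonist stimulus; 0% = peptide alone without receptor and 100% = receptor with peptide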
# Smad3 inh: Smad3/FoxH1 peptide binding inhibitors, primary screen, biochemical, TR-FRET | AID 630, 2007 | TR-FRET Smad3/Dy647-FoxH1 peptide binding, europium anti-His | inhibition, % at 25 µM | hit rate 0.29% among 88,000;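 active = compounds that reduce the energy-transfer binding signal between the protein and its labelled peptide by more than half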;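 also: 0% = Smad3 plus labelled peptide maximal FRET and 100% = peptide-only background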
# Candida biofilm: clotrimazole potentiators killing Candida biofilms, primary screen, with clotrimazole, Alamar Blue. C. albicans biofilm + clotrimazole. inhibition, % at 6 µM. hit rate 0.14% among 85,000;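 active = inhibition above 20%; inactive = inhibition below 20%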;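 also: preformed 24 hr biofilms exposed to compound for 48 hr; 0% = biofilm without compound and 100% = blank killed by clotrimazole plus chlorhexidine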
# ERb SRC1 inh: inhibitors of ERβ-SRC1 coactivator interaction, primary screen, biochemical, TR-FRET, ERβ LBD, SRC-1 peptide; Estrogen receptor beta (Homo sapiens), Q92731; TR-FRET ER-beta LBD / SRC1-Cy5 peptide binding; receptor agonist-loaded with 1 µM estradiol; inhibition, % at 25.6 µM; hit rate 1.3% among 86,000; AID 633, 2007;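 active = compounds whose percent inhibition of the receptor-coactivator binding signal exceeds about 50% in the single-dose screen, limit read from the data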;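 also: 0% = receptor plus peptide wells without compound and 100% = peptide-only wells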
# Target sequence (Q92731 whole entry, looked up, the tested form may be a part): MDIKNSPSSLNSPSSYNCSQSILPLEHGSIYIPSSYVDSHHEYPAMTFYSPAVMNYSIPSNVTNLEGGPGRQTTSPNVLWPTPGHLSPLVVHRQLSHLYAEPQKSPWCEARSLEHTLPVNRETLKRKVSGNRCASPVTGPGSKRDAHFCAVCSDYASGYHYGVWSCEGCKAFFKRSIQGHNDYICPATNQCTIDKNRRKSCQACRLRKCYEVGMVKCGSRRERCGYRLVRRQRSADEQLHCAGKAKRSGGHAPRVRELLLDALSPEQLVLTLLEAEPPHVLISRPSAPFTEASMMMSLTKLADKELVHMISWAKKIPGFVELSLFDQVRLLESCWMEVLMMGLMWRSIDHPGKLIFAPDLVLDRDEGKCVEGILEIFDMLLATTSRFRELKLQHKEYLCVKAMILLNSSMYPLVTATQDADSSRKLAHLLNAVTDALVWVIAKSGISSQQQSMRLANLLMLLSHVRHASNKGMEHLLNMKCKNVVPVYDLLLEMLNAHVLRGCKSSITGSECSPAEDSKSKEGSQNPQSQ
# ERa coact inh: ERα–SRC-1 coactivator interaction inhibitors, primary screen, biochemical, TR-FRET, ERα LBD, estradiol-bound; Estrogen receptor (Homo sapiens), P03372; TR-FRET ER-alpha LBD / SRC-1 peptide; inhibition, % at 25.6 µM; hit rate 1.7% among 86,000; AID 629, 2007; in the data active = inhibition above about 50%;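 also: 0% = receptor plus peptide control and 100% = peptide only without receptor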
# Active calls of the source: *; x = no result shown; [ ] = another dose, or the depositor's remark.
SMILES,MT1-MMP txn act,ERa SRC1 pot,Smad3 inh,Candida biofilm,ERb SRC1 inh,ERa coact inh
COc1ccc(C2CC(=O)C=C(NCCC(C)C)C2)cc1 (configuration not stated),1.3,94.3,9.3,13.1,4.3,-0.3
O=c1c2ccccc2nc(SCc2nc3ccccc3s2)n1Cc1ccco1,1.1,162.5,3.8,5.3,2.4,2.9
CC(C)(C)c1ccc(OC(=O)Nc2ccc(O)c(C(=O)O)c2)cc1,x,x,65.3*,x,x,x
[N-]=[N+]=N[C@@H]1[C@@H](O)[C@H](CO)O[C@@H]1n1cnc2c(N)ncnc21,x,x,8.1,x,x,x
CC(=O)c1ccc(C(=O)Nc2nnc(-c3ccc(Cl)cc3)o2)cc1,1,x,x,x,x,x
O=C(c1ccc(Cl)cc1)C1CCN(C(=O)C2CC2)CC1,1,80.8,-21.6,-1.1,34.6,8.9
CCc1nnc(NC(=O)C2Cc3ccccc3CN2S(=O)(=O)c2cccs2)s1 (configuration not stated),1.4,79.8,-0.3,x,27.3,55.2*
CN1CCN(c2ccc(NC(=O)COc3ccccc3Cl)cc2)CC1,x,27.6,2.8,8.3,71.8*[fluorescence artefact?],56.6*[fluorescence artefact?]
COc1ccc(N2CCN(C(=O)c3ccc4nc(N5CCCCC5)sc4c3)CC2)cc1,1.2,72.1,0.7,15.7,-1.3,5.9
Cc1ccc(S(=O)(=O)N=Nc2c(O)[nH]c3ccccc23)cc1,1.1,108.5,-3.6,4.0,3.5,6.6
O=C(OCC(=O)N1CCCC1)c1cncc(Br)c1,1.2,100.7,1.9,6.4,54.8*,-0.7
O=C(Nc1ccc2ccccc2c1)[C@H]1C[C@@H]1[C@H](NP(=O)(c1ccccc1)c1ccccc1)c1ccccc1,1,x,x,x,x,x
CCNC(=O)NC(=O)COc1ccccc1C#N,1.5,332.1*[fluorescence artefact?],-9.6,-3.6,-23.9,-24.9
Cc1nc(CSc2nnc3scc(-c4ccccc4)n23)cs1,1.2,120.7,2.5,x,-2.9,4.3
CN1CCN(c2ccc3nc(-c4ccc5nc(-c6ccc(O)cc6)[nH]c5c4)[nH]c3c2)CC1,x,x,11.3,x,x,x
CCn1c(CCCNC(=O)c2ccc(F)cc2)nc2ccccc21,x,269.7*,-1.1,2.7,6.9,-5.3
COc1ccc2[nH]c3c(NCc4ccco4)ncnc3c2c1,2.1*,91.7,1.4,4.3,-0.3,5.7
COc1ccc(-c2nn(C)c3sc(C(=O)NCc4ccco4)cc23)cc1OC,1.1,64.2,-0.3,-2.2,58.9*[fluorescence artefact?],79.9*[fluorescence artefact?]
CCC(=O)Nc1nonc1-c1nc2ccccc2n1Cc1ccc(Cl)c(Cl)c1,1,109.3,7.0,7.8,51.4*[fluorescence artefact?],57.8*[fluorescence artefact?]
CCOc1nc(C)ccc1-c1noc(-c2ccncc2)n1,1.3,232.7*[fluorescence artefact?],1.2,9.1,-1.7,-6.0
CSc1ccc(S(=O)(=O)Nc2ccc(F)cc2)cc1,0.9,30.8,22.7,5.2,-1.4,67.0*[fluorescence artefact?]
Cc1csc2ncc(C(=O)Nc3ccc4c(c3)OCCO4)c(=O)n12,1.4,120.7,-31.6,2.7,5.7,12.2
Oc1ccc(Cc2cc(Cl)cc(Cl)c2O)cc1Cl,x,x,7.6,x,x,x
O=C1Nc2ccccc2SC(c2ccccc2)C1O (configuration not stated),1.4,14.8,-2.0,5.5,87.9*,95.2*
CC(C)c1ccc(NC(=O)CSc2nc3c(c(=O)[nH]2)CCC3)cc1,1.3,120.2,2.6,3.7,4.9,100.2*[fluorescence artefact?]
SMILES,MT1-MMP txn act,ERa SRC1 pot,Smad3 inh,Candida biofilm,ERb SRC1 inh,ERa coact inh
CC(C)(C)OC(=O)N1CCC(c2cc(=O)n3[nH]c(-c4ccc(Cl)cc4)cc3n2)CC1,x,251.0*[fluorescence artefact?],-28.5,6.0,11.4,30.6
CSc1ccc(S(=O)(=O)Nc2c(C)cccc2C)cc1,1,40.9,9.8,2.0,29.6,54.7*
COc1ccc(C(=O)Nc2ccc3oc(-c4cccc(F)c4)nc3c2)cc1OC,1,157.1,12.3,0.8,5.0,1.6
COc1ccc(/C=C/C(O)=C2/C(=O)N(C)C3(C)CC2c2ccccc2O3)cc1 (configuration not stated),0.9,94.7,13.6,1.8,26.7,62.9*
COc1ccc(N2Cc3cccc(C(=O)NC(C)CCc4ccco4)c3C2=O)cc1 (configuration not stated),1.2,97.6,5.4,-7.6,48.9,69.3*[fluorescence artefact?]
c1ccc(OCc2nnc3sc(C4COc5ccccc5O4)nn23)cc1 (configuration not stated),1.1,105.6,-4.3,3.7,60.4*,57.7*
CCOC(=O)c1ccc(NC(=O)CSc2nc(C)cc(=O)[nH]2)cc1,1.1,24.4,0.3,4.5,83.5*[fluorescence artefact?],89.6*
Cc1cc(C)c(C)c(S(=O)(=O)NCc2ccc(C(=O)N3CCCCC3)cc2)c1C,1.5,103.5,7.6,2.2,-2.6,0.6
CCOc1nc(-c2ccccc2)ccc1-c1noc(-c2ccncc2)n1,1.3,196.2,5.0,5.1,30.3,33.4
CCOC(=O)N1CCN(c2cc(=O)n(-c3ccccc3Cl)c(=O)[nH]2)CC1,1.1,123.3,-5.2,2.1,74.5*[fluorescence artefact?],0.0
Cc1c([C@H]2[C@@H](CC#N)C2(C)C)c2ccccc2n1C,1,73.4,11.6,7.4,68.6*,63.1*[fluorescence artefact?]
CC(C)NC(=O)CN1C(=O)NC(CCc2ccccc2)C1=O (configuration not stated),1.1,106.9,-1.1,-2.1,-4.3,60.7*[fluorescence artefact?]
NC1=N[C@@H](c2ccc(Cl)cc2)N(c2ccc(S(=O)(=O)Nc3ncccn3)cc2)C(N)=N1,x,x,52.0*,x,x,x
O=C(NCc1ccccc1)c1ccc(/C=N/O)nc1,1.1,129.7,0.1,3.8,-9.8,-3.5
NC(=O)/C(=N\OC(=O)c1ccco1)c1nc(-c2ccc(Br)cc2)cs1,1.1,86.4,-1.6,12.1,47.3,66.2*[fluorescence artefact?]
C(/C=C/c1ccccc1)=Nc1ccc2c(c1)Cc1ccccc1-2,x,x,-2.6,x,x,x
Cn1cccc1Cc1nnc(SCC(=O)NC2CCCC2)n1-c1ccc(F)cc1,1.2,106.7,3.9,3.7,-15.0,-8.1
c1cncc(-c2nc(NCc3ccco3)c3ccccc3n2)c1,1.3,98.9,3.2,-0.1,4.8,-52.7
c1ccc(Cc2nnc3sc(C4COc5ccccc5O4)nn23)cc1 (configuration not stated),1.1,x,x,x,x,x
COc1ccc(-n2nc(C(=O)NCc3ccco3)c3ccccc3c2=O)cc1,1.1,124.4,12.5,3.0,9.9,5.8
COC(=O)c1ccc(CC(=O)c2c(C)cc(O)cc2O)o1,1.1,75.2,-1.3,1.4,52.1*,35.4
c1ccc2c(c1)nc(Nc1ccc3c(c1)OCO3)c1nnnn12,1.4,98.2,7.9,5.1,23.4,56.5*[fluorescence artefact?]
COC(=O)c1ccc(C(NC(=O)OCc2ccccc2)/C(F)=C/[C@@H](C)C(=O)N2CCN(C)CC2)cc1 (some centres not stated),1.5,x,x,x,x,x

# Bioassay records (PubChem)
